target: T1, ETS1 (UniProt P14921); experiment: ETS1 binding intensity (PBM fluorescence), ETS1 alone (arbitrary fluorescence units); higher = stronger binding; details: ETS1 concentration 1 nM; RUNX1 concentration 0 nM
T1 sequence: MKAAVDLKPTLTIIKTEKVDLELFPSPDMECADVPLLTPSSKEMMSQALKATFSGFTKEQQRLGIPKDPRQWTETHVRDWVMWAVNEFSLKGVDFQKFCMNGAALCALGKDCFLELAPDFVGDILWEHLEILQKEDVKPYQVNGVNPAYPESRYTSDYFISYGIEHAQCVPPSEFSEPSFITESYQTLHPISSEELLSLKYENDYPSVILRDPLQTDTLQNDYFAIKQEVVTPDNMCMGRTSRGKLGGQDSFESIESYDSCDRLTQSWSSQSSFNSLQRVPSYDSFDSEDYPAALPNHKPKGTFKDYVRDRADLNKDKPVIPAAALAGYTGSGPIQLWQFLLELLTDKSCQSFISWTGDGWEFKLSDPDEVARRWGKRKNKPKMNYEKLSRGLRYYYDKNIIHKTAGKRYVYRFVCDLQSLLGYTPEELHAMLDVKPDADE

Row | Sequence | ETS1 binding intensity
1 | GAGACACTCTGCTTCCTGCGGTGGAAGATTCAGTAT | 473
2 | CAGTTTGCCCCGGATGTTGACCGCCTTGAAGTCGTA | 4170
3 | CCCACCCGGAAATGAGCCAACAGTGGTTTCGCCCCG | 1590
4 | GTGCCGGCGGCCGGATGTGGGCGGGGCCACGGGGAG | 8590
5 | GAGTACAGGAAATGCAAAGTAAAACCACAGTGAGAT | 1460
6 | CCGGGAAGGCGGAAGCAGCAGAGACGCCGCAAGGCC | 1320
7 | TGACATTTCCGGCCCCACCTCGGCCCGCAGCGCCGC | 1180
8 | TTTACAGGAAATTACAGGGGTTAAACCAAACCACAA | 986
9 | GCCTGTCGCAGGAACGGAAGTGGTTACGGCCCTAGT | 8480
10 | TGCCTCACCTCACATCCGTTTGTGGCTGCCGAGTGC | 1090
11 | GCGCCCGGAAGGAAGGCTGGGGTAGGTTGTGGTTTC | 476
12 | TTTAGACACCGCTTCCTGCCACAAGCCCAAGACTTA | 758
13 | CCTTTACGTTTTCCTGTTGCGGGTTCTATCGCTCTG | 506
14 | ATGTCTTCCTGTACAGGAACTGGGTCCCAGCCGCAG | 4120
15 | CAAGGTTCCTCCGCTTCCTGCCCGCAGGCCGAACCT | 956
16 | AGCGCCGGAAGTGTGTCTGCGTAAAACTGCGGCTCG | 3490
17 | GAGCCTGTTGCTTCCGGTTCAGAGCCCACATGCTGG | 3070
18 | AGTACGATGGGAGGAAGTGGTTTGTAAGAGGAGGAC | 1740
19 | CTGAGCAAAAGGAGGAAGCTGTGGTCTGTGTACCCA | 606
20 | CACTTCCTGCCCTCTTCCACTTTCAAAACCACATCA | 869

Row | Sequence | ETS1 binding intensity
21 | CCTCTGAGGCAGGAAGCTGCGGTGAAGTCTGAAGTT | 3300
22 | GCCCCTAAACCGGATGCGGCAGCCACCGCGGACCCC | 9010
23 | AGGGCTGAAACAGGATGTGGTGAGTGAGGTAGGGTG | 6020
24 | CCAACACAGGAAATAATTTGAAACCACAATCAGAAA | 1270
25 | GTAAAAGAGGAAGTAACACCTCCTTGCGGTTGAGAC | 1450
26 | AGTCTAACCAACAAAGGATGTGGTAGGTAAAAGGTT | 1250
27 | CCTCAATTTCCTGGCCAGAGAAACCACTGCCTCTCA | 546
28 | GGGTGCAGACGGGAAGTTGCGGCTGCCAGCGAAGCT | 1680
29 | AAGTTTTGGGTTTTCCGCCCACAGCCGCCGAAAGTG | 630
30 | GAGGGCTGCTTCCTGCTCTGTGGAGGCCGCAGCGGG | 555
31 | CAGGCTGCTTCCGGCGCGCGGCAGAGCGGTCAGAGC | 990
32 | GAGAAACAAACAGGATGTGGTCTCTGCCCTGGAGGA | 7010
33 | GGGAGGTGTCCAGGAAGTGGTTGGAGAGTCTGGTCT | 2240
34 | TCTGTCGCACATCCGGTGTGAGCTGCGGGGCGGTGG | 7930
35 | TGACGGCAGGCAGGATGTGGTGAGACAAATCCACTC | 4070
36 | AGCGCCCCATCCCGCGGATGTGGTAAAGCTTCGCGC | 658
37 | TGCAAGAGGAAGCTGGGGTTTGTGGTTCATGTTTTG | 528
38 | TATGGCGGGCAGGAAGTGCGGGTGCGCGCCTGCGCA | 4640
39 | AGCAGGAAGTATGTTGAAAGTCATAACCACAGCAAA | 908
40 | CCGATGGCGGCGGAACTGTGGTCAGGGCTGCCCTGA | 365

Reference: the supplement of paper PMC10681739
